Tests used:
Test in all cases: DAPPL (digital affinity profiling via proximity ligation, sequencing); 10 mM Tris-HCl pH 7.5, 50 mM NaCl, 1 mM DTT, 4% glycerol, room temperature, 30 min; GST-TFs on glutathione beads, 16-mer random dsDNA library, 0.1% formaldehyde crosslink after washing; high values mean tight binding
FLI1 = target: T1, FLI1 (Homo sapiens, UniProt Q01543 1-452); conditions: protein: recombinant; tags: N-terminal GST; dsDNA, one strand shown
T1 sequence: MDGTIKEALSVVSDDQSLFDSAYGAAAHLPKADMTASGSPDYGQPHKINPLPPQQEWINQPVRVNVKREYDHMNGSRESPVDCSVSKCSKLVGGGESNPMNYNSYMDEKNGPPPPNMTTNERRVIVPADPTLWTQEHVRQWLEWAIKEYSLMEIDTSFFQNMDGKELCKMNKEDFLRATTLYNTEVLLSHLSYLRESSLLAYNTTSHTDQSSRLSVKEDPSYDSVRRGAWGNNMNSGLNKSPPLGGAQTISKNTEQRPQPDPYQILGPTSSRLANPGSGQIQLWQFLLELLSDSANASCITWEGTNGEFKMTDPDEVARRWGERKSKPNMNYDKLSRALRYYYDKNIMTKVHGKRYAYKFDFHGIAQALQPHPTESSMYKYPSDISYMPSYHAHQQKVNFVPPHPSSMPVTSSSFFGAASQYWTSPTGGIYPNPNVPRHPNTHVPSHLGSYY
In short: (§1)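 Binding signal is defined as a hexamer's read frequency for one factor over its frequency for the tag-only sample. To obtain reads, GST-fused human transcription factors were expressed in yeast, captured on glutathione beads, barcoded with DNA and pooled with that sample. Pools met 200 nmole of a 16-mer random double-stranded DNA library in Tris/NaCl/DTT/glycerol buffer for 30 min at room temperature before washing, 0.1% formaldehyde crosslinking, proximity ligation (BsaI/T4 ligase, 1 h, 37 °C), PCR and Illumina NextSeq500 sequencing.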

ELK1 = target: T2, ELK1 (Homo sapiens, UniProt P19419 1-428); conditions: protein: recombinant; tags: N-terminal GST; dsDNA, one strand shown
T2 sequence: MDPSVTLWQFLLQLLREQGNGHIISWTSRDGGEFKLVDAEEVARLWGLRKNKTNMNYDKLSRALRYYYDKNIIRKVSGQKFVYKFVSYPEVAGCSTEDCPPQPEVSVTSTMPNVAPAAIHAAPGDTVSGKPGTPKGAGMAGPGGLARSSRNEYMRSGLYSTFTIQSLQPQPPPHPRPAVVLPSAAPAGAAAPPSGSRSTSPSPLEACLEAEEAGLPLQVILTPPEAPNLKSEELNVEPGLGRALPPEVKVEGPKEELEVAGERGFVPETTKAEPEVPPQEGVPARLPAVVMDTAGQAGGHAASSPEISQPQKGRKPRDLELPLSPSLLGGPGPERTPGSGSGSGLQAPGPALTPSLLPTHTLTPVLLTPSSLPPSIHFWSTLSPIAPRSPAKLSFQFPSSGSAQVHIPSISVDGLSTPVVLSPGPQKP
In short: as §1

GABPA = target: T3, GABPA (Homo sapiens, UniProt Q06546 1-454); conditions: protein: recombinant; tags: N-terminal GST; dsDNA, one strand shown
T3 sequence: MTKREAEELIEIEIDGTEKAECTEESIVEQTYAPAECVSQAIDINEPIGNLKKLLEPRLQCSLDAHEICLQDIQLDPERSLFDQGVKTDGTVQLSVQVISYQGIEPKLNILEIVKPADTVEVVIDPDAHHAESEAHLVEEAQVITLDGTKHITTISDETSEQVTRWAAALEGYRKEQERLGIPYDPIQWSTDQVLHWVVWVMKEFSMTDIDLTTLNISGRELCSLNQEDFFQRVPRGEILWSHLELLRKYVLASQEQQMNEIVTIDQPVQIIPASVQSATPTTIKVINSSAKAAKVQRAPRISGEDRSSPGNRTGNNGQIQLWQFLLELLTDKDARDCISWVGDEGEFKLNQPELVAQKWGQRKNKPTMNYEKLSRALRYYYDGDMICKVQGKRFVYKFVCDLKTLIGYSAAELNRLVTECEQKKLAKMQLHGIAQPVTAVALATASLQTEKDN
In short: as §1

ERG = target: T4, ERG (Homo sapiens, UniProt P11308 1-479); conditions: protein: recombinant; tags: N-terminal GST; dsDNA, one strand shown
T4 sequence: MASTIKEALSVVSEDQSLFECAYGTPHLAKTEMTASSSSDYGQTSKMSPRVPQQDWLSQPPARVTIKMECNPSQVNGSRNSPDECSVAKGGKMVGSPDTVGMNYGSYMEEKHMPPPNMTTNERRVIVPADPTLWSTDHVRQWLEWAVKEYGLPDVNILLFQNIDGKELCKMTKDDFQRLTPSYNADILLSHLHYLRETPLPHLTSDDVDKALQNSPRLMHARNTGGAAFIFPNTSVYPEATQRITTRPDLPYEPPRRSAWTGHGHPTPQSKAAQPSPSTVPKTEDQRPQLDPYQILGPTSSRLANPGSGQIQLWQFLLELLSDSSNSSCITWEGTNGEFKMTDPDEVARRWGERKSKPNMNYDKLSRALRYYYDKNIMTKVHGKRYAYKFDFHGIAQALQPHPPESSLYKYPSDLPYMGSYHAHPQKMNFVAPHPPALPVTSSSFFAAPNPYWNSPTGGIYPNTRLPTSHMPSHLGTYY
In short: as §1

ELF1 = ELF1 (Homo sapiens, UniProt P32519 1-619); conditions: protein: recombinant; tags: N-terminal GST; dsDNA, one strand shown
ELF1, sequence (P32519 whole entry): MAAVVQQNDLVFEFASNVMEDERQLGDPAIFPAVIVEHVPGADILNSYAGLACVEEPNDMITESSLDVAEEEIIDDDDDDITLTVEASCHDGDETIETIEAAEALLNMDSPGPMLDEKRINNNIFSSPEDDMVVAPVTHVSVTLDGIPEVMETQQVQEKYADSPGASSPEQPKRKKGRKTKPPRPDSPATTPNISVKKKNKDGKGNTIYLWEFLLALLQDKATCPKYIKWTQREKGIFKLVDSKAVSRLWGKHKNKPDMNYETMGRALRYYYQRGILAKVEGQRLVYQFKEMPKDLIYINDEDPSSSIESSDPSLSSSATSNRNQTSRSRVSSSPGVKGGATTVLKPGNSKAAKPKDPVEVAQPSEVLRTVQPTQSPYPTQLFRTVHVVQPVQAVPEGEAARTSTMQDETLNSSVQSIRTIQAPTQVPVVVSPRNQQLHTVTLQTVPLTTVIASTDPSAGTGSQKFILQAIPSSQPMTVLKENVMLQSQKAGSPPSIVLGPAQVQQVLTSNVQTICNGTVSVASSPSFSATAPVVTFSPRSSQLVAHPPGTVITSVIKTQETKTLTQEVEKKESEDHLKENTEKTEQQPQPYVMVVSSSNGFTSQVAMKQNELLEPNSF
In short: as §1

EHF = target: T5, EHF (Homo sapiens, UniProt Q9NZC4 1-300); conditions: protein: recombinant; tags: N-terminal GST; dsDNA, one strand shown
T5 sequence: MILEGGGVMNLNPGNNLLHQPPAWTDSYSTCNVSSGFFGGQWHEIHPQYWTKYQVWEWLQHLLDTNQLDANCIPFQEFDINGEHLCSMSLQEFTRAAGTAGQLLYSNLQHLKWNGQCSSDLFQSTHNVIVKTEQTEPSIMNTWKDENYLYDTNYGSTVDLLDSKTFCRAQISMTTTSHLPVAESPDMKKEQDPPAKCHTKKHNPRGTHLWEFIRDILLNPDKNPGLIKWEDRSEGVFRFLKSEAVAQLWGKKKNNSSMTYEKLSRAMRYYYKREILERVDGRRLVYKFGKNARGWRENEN
In short: as §1

SPI1 = SPI1 (Homo sapiens, UniProt P17947 1-270); conditions: protein: recombinant; tags: N-terminal GST; dsDNA, one strand shown
In short: as §1

SPIB = SPIB (Homo sapiens, UniProt Q01892 1-262); conditions: protein: recombinant; tags: N-terminal GST; dsDNA, one strand shown
SPIB, sequence (Q01892 whole entry): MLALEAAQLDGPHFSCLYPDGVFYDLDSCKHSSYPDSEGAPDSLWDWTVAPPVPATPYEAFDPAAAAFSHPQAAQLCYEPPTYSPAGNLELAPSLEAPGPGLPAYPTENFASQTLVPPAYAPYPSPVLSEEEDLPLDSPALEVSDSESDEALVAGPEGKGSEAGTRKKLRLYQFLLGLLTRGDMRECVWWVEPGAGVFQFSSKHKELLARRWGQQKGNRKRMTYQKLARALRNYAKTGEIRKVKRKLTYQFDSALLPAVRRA
In short: as §1

ELK3 = target: T6, ELK3 (Homo sapiens, UniProt P41970 1-407); conditions: protein: recombinant; tags: N-terminal GST; dsDNA, one strand shown
T6 sequence: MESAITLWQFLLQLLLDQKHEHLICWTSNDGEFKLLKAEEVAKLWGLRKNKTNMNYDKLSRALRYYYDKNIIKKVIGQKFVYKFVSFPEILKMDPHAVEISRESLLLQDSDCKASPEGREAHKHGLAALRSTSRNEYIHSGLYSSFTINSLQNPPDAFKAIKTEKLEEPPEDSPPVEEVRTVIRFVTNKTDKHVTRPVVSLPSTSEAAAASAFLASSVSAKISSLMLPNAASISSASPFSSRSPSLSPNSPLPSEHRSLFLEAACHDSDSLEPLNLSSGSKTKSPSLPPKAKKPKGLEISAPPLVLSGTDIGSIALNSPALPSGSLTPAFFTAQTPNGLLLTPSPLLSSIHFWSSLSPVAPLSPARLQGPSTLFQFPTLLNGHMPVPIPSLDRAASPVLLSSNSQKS
In short: as §1

FEV = target: T7, FEV (Homo sapiens, UniProt Q99581 1-238); conditions: protein: recombinant; tags: N-terminal GST; dsDNA, one strand shown
T7 sequence: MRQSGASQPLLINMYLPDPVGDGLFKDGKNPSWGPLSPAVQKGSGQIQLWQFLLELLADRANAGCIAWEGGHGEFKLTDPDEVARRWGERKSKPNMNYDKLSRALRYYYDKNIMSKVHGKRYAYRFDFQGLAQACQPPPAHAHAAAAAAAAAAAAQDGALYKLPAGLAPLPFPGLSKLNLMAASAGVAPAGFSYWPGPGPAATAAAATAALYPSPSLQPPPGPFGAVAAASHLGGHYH
In short: as §1

ETV5 = ETV5 (Homo sapiens, UniProt P41161 1-510); conditions: protein: recombinant; tags: N-terminal GST; dsDNA, one strand shown
ETV5, sequence (P41161 whole entry): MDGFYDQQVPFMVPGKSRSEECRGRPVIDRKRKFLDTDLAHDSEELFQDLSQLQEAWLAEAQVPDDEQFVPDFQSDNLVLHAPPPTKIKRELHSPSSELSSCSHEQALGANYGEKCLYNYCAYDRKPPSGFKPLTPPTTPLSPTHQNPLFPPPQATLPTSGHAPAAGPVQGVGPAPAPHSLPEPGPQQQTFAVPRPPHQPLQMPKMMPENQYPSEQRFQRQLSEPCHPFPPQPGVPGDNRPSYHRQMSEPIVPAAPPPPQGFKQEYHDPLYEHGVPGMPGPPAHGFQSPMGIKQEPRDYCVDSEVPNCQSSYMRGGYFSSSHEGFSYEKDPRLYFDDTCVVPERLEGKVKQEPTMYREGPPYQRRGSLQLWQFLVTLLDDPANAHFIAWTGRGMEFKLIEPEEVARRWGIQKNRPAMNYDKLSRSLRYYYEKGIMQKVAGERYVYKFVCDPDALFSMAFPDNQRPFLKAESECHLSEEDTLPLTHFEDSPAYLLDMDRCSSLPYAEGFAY
In short: as §1

HSF1 = HSF1 (Homo sapiens, UniProt Q00613 1-529); conditions: protein: recombinant; tags: N-terminal GST; chain copies: 3; dsDNA, one strand shown
HSF1, sequence (Q00613 whole entry): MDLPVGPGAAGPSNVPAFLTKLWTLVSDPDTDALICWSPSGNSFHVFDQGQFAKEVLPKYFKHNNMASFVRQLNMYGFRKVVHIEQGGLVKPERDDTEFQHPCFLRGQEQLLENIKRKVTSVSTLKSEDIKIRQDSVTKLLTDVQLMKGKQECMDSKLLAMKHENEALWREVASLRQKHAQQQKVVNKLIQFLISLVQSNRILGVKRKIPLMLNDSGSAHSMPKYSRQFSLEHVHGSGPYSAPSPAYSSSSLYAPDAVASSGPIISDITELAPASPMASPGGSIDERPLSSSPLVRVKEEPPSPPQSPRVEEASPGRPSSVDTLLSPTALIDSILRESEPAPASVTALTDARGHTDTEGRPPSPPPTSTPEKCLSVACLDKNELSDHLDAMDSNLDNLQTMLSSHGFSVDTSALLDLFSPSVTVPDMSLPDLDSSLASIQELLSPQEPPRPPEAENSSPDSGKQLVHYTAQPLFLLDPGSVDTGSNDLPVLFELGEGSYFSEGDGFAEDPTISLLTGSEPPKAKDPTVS
In short: as §1

SPIC = target: T8, SPIC (Homo sapiens, UniProt Q8N5J4 1-248); conditions: protein: recombinant; tags: N-terminal GST; dsDNA, one strand shown
T8 sequence: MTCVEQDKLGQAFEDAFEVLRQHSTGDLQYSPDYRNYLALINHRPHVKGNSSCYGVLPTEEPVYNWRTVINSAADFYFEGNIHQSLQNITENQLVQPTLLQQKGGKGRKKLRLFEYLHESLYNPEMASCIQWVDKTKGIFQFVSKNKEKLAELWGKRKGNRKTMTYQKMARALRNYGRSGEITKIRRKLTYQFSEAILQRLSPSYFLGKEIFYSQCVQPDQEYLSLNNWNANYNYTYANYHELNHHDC
In short: as §1

ELF4 = ELF4 (Homo sapiens, UniProt Q99607 1-663); conditions: protein: recombinant; tags: N-terminal GST; dsDNA, one strand shown
ELF4, sequence (Q99607 whole entry): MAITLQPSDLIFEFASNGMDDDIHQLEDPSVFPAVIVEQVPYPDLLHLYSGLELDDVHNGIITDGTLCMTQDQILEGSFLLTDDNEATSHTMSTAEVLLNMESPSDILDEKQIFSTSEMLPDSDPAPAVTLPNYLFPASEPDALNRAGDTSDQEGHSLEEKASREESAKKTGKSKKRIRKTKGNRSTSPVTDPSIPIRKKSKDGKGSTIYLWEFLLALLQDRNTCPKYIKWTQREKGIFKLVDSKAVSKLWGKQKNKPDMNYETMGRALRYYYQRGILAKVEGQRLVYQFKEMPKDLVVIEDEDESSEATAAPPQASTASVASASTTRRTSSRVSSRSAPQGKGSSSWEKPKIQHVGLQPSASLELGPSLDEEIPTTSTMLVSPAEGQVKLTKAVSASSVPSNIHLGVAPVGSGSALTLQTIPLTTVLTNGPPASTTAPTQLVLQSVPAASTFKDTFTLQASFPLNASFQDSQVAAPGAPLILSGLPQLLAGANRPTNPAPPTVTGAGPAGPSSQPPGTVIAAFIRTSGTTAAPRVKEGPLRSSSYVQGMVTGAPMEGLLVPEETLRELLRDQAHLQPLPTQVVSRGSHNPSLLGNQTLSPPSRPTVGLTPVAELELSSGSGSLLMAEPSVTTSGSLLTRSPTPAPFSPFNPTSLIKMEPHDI
In short: as §1

ELK4 = target: T9, ELK4 (Homo sapiens, UniProt P28324-2 1-405); conditions: protein: recombinant; tags: N-terminal GST; dsDNA, one strand shown
T9 sequence: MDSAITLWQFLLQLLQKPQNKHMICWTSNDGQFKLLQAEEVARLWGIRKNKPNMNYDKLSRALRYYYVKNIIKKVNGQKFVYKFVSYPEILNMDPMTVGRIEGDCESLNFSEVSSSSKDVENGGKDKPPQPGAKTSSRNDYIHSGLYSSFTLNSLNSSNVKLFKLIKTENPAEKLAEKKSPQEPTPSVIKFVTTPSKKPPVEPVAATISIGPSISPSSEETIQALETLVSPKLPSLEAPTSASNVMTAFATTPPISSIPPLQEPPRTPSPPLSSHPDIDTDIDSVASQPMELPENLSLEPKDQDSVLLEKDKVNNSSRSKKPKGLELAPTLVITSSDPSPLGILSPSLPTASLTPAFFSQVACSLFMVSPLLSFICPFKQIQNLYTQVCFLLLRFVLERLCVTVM
In short: as §1

ETV2 = target: T10, ETV2 (Homo sapiens, UniProt O00321 1-342); conditions: protein: recombinant; tags: N-terminal GST; dsDNA, one strand shown
T10 sequence: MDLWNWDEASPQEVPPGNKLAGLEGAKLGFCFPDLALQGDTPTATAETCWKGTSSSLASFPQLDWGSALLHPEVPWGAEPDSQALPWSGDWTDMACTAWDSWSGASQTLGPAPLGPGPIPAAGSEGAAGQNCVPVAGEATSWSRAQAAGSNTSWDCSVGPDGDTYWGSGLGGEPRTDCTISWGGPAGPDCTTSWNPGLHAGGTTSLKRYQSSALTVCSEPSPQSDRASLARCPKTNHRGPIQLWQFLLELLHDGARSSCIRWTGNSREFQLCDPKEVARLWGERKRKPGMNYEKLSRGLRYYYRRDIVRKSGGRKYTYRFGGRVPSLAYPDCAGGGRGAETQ
In short: as §1

ELF3 = target: T11, ELF3 (Homo sapiens, UniProt P78545 1-371); conditions: protein: recombinant; tags: N-terminal GST; dsDNA, one strand shown
T11 sequence: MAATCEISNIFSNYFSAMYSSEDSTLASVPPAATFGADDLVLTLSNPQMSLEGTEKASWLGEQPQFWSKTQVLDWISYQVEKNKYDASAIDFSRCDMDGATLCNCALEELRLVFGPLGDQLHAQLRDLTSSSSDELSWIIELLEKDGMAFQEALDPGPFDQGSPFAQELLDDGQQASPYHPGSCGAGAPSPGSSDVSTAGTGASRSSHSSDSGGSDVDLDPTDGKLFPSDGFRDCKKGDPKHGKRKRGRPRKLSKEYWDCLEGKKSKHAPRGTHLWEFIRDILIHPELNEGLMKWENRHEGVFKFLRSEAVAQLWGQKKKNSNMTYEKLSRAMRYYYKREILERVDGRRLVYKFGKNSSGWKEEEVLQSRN
In short: as §1

CRX = CRX (Homo sapiens, UniProt O43186 1-299); conditions: protein: recombinant; tags: N-terminal GST; dsDNA, one strand shown
CRX, sequence (O43186 whole entry): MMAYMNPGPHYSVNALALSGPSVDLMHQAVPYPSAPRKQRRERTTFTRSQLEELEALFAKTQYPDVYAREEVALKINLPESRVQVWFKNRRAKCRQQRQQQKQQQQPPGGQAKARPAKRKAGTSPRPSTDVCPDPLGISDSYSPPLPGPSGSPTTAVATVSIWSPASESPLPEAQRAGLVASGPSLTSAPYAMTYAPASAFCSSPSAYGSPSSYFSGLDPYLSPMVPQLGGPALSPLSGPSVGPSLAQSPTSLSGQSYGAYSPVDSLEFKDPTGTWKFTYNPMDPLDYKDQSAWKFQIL
In short: as §1

ETV1 = ETV1 (Homo sapiens, UniProt P50549 1-477); conditions: protein: recombinant; tags: N-terminal GST; dsDNA, one strand shown
ETV1, sequence (P50549 whole entry): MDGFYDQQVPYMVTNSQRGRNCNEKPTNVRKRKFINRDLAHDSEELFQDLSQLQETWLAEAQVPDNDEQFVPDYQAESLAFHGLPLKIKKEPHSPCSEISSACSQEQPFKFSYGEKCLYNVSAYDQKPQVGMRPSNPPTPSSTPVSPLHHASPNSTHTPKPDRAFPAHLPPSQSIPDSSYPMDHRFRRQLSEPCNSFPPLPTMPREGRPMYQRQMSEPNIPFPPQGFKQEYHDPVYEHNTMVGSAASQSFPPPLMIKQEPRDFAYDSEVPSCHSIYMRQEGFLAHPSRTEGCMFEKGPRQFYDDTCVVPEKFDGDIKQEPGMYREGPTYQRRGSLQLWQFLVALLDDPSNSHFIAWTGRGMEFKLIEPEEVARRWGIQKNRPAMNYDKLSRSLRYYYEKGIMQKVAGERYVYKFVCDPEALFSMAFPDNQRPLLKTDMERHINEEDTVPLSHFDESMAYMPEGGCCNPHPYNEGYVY
In short: as §1

TCACGC was tested, and the binding signal (FLI1) was 1.35 fold enrichment (6-mer frequency, TF over GST control), the binding signal (ELK1) was 1.18 fold enrichment (6-mer frequency, TF over GST control) and the binding signal (GABPA) was 1.22 fold enrichment (6-mer frequency, TF over GST control). The binding signal (ERG) was 1.18 fold enrichment (6-mer frequency, TF over GST control), the binding signal (ELF1) was 1.2 fold enrichment (6-mer frequency, TF over GST control) and the binding signal (EHF) was 1.24 fold enrichment (6-mer frequency, TF over GST control). The binding signal (SPI1) was 1.17 fold enrichment (6-mer frequency, TF over GST control), the binding signal (SPIB) was 1.17 fold enrichment (6-mer frequency, TF over GST control) and the binding signal (ELK3) was 1.28 fold enrichment (6-mer frequency, TF over GST control). The binding signal (FEV) was 1.18 fold enrichment (6-mer frequency, TF over GST control), the binding signal (ETV5) was 1.15 fold enrichment (6-mer frequency, TF over GST control) and the binding signal (HSF1) was 1.08 fold enrichment (6-mer frequency, TF over GST control). The binding signal (SPIC) was 1.25 fold enrichment (6-mer frequency, TF over GST control), the binding signal (ELF4) was 1.16 fold enrichment (6-mer frequency, TF over GST control) and the binding signal (ELK4) was 1.34 fold enrichment (6-mer frequency, TF over GST control). The binding signal (ETV2) was 1.26 fold enrichment (6-mer frequency, TF over GST control), the binding signal (ELF3) was 1.35 fold enrichment (6-mer frequency, TF over GST control) and the binding signal (CRX) was 1.02 fold enrichment (6-mer frequency, TF over GST control). For the same sequence, the binding signal (ETV1) was 1.13 fold enrichment (6-mer frequency, TF over GST control).
